Bioassay records deposited in PubChem by National Center for Advancing Translational Sciences (NCATS).
Hits are enriched below; roughly 17% of the tested compounds scored in any of these assays.
DT40 TDP1 CPT: growth inhibition of DT40 Tdp1-/-;hTDP1 cells with camptothecin (screen for TDP1 inhibitors); chicken DT40 Tdp1-/-;hTDP1 cells + 20 nM CPT, ATP luminescence, 48 h; Potency, µM (titrated, usually from 46.2 µM), actives largely listed as inhibitors; 420,000 compounds, 12% hits; also: nearly all actives have a fitted effect of over 55% in size
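Chicken DT40 Tdp1-/- cells stably complemented with human TDP1 were seeded at 400 cells/well in medium containing 20 nM camptothecin, exposed to pin-transferred compounds, and grown at 37 °C for at least 48 hr. Viability was read as ATP luminescence.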
HT1080 IDH1KD tx: HT-1080 IDH1 knockdown cell toxicity (counter line). HT-1080 IDH1 knockdown viability, ATP luminescence, 48 h. Potency, µM (top dose mostly 46.1 µM), hits mostly cytotoxic. 360,000 compounds, 2% hits. AID 686971
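In this qHTS, HT-1080 cells depleted of IDH1 are exposed for 48 h at 37 °C to compound titrations. Toxicity is scored from CellTiter-Glo luminescence, with DMSO as full viability and medium alone as none.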
TDP1 cell noCPT: qHTS for Inhibitors of human tyrosyl-DNA phosphodiesterase 1 (TDP1): qHTS in cells in absence of CPT. DT40 Tdp1-/- hTDP1 cells, no CPT, ATP luminescence, 48 h. 420,000 compounds, 15% hits. AID 686978, 2013. Potency, µM (highest dose often 46.2 µM), usual class: inhibitors; also: nearly all actives have a fitted effect of over 55% in size
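Chicken DT40 Tdp1-/- cells stably complemented with human TDP1 were seeded at 400 cells/well with DMSO in place of 20 nM camptothecin. After compound pinning, cells grew at least 48 hr at 37 °C; viability read by CellTiter-Glo luminescence.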
HepG2 tox: counter-screen for TGF-b inhibitors: cytotoxicity in HepG2 cells. Potency, µM (doses to about 46.1 µM), hits mostly cytotoxic. 410,000 compounds, 0.76% hits. HepG2 CAGA-GFP viability, ATP luminescence, 18 h
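CellTiter-Glo luminescence gave cytotoxicity after 18 hours at 37 degrees C. The cells were HepG2 CAGA-GFP in 1% FBS DMEM, stimulated with 500 pg/mL TGF-beta after compound addition. %Activity was normalised to no-cell wells (complete cell-killing) and DMSO (no toxicity), and curves were fitted and classified.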
HT1080NT lethal: kills 2HG-producing HT-1080-NT fibrosarcoma cells | HT-1080-NT fibrosarcoma viability, CellTiter-Glo ATP luminescence, 48 h | Potency, µM (highest dose often 46.1 µM), actives largely listed as cytotoxic | 360,000 compounds, 1.6% hits | AID 686970;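 also: NT is the 2HG producing partner of a matched IDH1 knockdown line; nearly all actives have a fitted effect of over 55% in size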
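Read-out is CellTiter-Glo luminescence after 10 minutes at room temperature, following 48 hours' compound treatment of HT-1080-NT cells (750 cells/well, RPMI, 5% FBS, 37 degrees C).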
TGFb SMAD3 inh: TGF-b pathway inhibition; HepG2 CAGA-GFP TGF-b/SMAD3 reporter, GFP fluorescence, 18 h; TGF-beta stimulated, 500 pg/mL final; AID 588855; Potency, µM (series often up to 46.1 µM), hits mostly inhibitors; 410,000 compounds, 1.2% hits; also: nearly all actives have a fitted effect of over 65% in size
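HEPG2 CAGA-GFP reporter cells (1000/well, DMEM with 1% FBS) received compounds, then recombinant TGF-beta at 500 pg/mL final for 18 hours at 37 degrees C. Per-cell GFP summed per well was normalised to unstimulated and stimulated DMSO controls before curve fitting.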
Numbers stand for hits; . = inactive; ? = inconclusive; / = not tested or not shown; ! = not confirmed by another sample; [ ] = another dose, or the depositor's remark. Calls follow the shape of the dose curve; as a rule, active = well fitted curve in the direction sought with a large enough effect; inconclusive = small, poorly fitted or top-dose-only effect, or another doubt; inactive = no such curve, though single readings can be large; an effect the other way counts as inactive or inconclusive.

SMILES	DT40 TDP1 CPT	HT1080 IDH1KD tx	TDP1 cell noCPT	HepG2 tox	HT1080NT lethal	TGFb SMAD3 inh
O=C(NC1CCCC1)c1ccc2c(=O)n(Cc3ccccc3)c(SCc3ccc([N+](=O)[O-])cc3)nc2c1	?	/	.	.	/	.
Cc1ccc([C@@H]2CC=C(C(=O)O)CN2S(=O)(=O)c2ccc(C)cc2)cc1	.	.	.	.	.	.
COc1ccc(C)cc1NC(=O)CSc1nnc(COc2ccc(Cl)cc2)n1Cc1ccco1	?	?	?	.	?	?
CC(C)C[C@@H]1COc2cccc(N3CCN(Cc4ccccc4F)CC3)c2S(=O)(=O)N1	?	.	?	/	.	/
CCCCCCCCCCCCCCCC(=O)O[C@H](CC(=O)O)C[N+](C)(C)C	?	/	29.9µM	/	/	/
COc1ccc(CNC(=O)COc2ccc(F)cc2)cc1	.	.	.	.	.	.
Cc1ccccc1N=C1NN=C(c2ccccc2F)CS1	?	.	?	.	?	?
Cc1ccc(SCCNC(=S)Nc2ccc(C)c(C)c2)cc1	?	.	?	.	.	?
O=C(COC(=O)c1cc2ccccc2o1)NCc1ccco1	.	.	.	.	.	.
CC(C)CN(C(=O)c1cc(Cl)nc2ccccc12)C1CCS(=O)(=O)C1 (centres undefined)	.	.	.	.	.	.
Cc1ccccc1C(NC(=O)C1CCN(Cc2ccc(Oc3ccccc3)cc2)CC1)c1ccsc1 (centres undefined)	18.4µM	?	18.4µM	.	20.6µM	.
Clc1cccc(Cl)c1C[n+]1ccc2ccccc2c1	1.64µM	?	1.46µM	.	.	.
O=C(CN1C(=O)NC2(CCCC2)C1=O)NC(c1ccccc1)c1ccccc1	?	.	16.4µM	.	.	.
COc1ccc(-n2c(SCC(=O)C(C)(C)C)nc3c(sc(=S)n3-c3ccccc3)c2=O)c(OC)c1	13µM	.	12µM	.	.	.
CN1CCN(S(=O)(=O)c2ccc(CNC(=O)c3ccccc3)s2)CC1	.	.	.	.	.	.
COc1ccc(C)cc1S(=O)(=O)N(CC(=O)Nc1cccc([N+](=O)[O-])c1)c1ccccc1	15µM	.	21µM	.	.	?
Cc1ccc(NC2SC(=O)N(CC(=O)O)C2=O)cc1 (centres undefined)	.	?	.	.	.	.
CCOc1ccc(OCc2cccc(C(=O)Nc3ccc(CN4CCCCC4)cc3)c2)cc1	8.2µM	?	21µM	10µM	15µM	.
COc1ccc(CN(C)C(=O)c2cccc(Oc3ccccc3)c2)c(OC)c1OC	?	.	?	.	.	.
O=CNc1ccc(OC(=O)c2cncc(Br)c2)cc1	.	.	.	.	.	.
O=C1/C(=C\c2ccc(Cl)cc2)CCC1CNc1ccc(Cl)cc1 (centres undefined)	2.3µM	?	2.6µM	.	.	.
O=C(Nc1ccc(NC(=O)N2CCN(c3ccccc3O)CC2)cc1)N1CCN(c2ccccc2O)CC1	?	.	25.9µM	.	.	.
COc1ccc(C(C)(O)c2nc(-c3cccc(C(F)(F)F)c3)cs2)cc1 (centres undefined)	25.9µM	.	18.4µM	.	?	?
CCCCOc1ccc(C(=O)NCC(=O)NC2CCC(C)CC2)cc1 (centres undefined)	.	.	.	.	.	.
CCCCN(C(=O)C1CCN(C(=O)c2ccccc2C)CC1)c1c(N)n(CC(C)C)c(=O)[nH]c1=O	.	.	.	.	.	.
SMILES	DT40 TDP1 CPT	HT1080 IDH1KD tx	TDP1 cell noCPT	HepG2 tox	HT1080NT lethal	TGFb SMAD3 inh
Cc1ccc(NC(=O)CN(C)S(=O)(=O)c2cccc3cccnc23)cc1	.	.	?	.	.	.
O=[N+]([O-])c1ccc2c(c1)Cc1cc(F)ccc1-2	.	.	?	.	?	.
COc1ccc(C2=Nc3ccccc3N(C(=O)c3ccc(C(F)(F)F)cc3)C2C(=O)NCc2ccccc2)cc1 (centres undefined)	?	.	?	/	.	/
COc1ccc(NC(=O)CSc2nc3ccccc3c(=O)n2CCCC(=O)NCC2CCCO2)c(OC)c1 (centres undefined)	?	.	.	.	.	.
O=C(O)C1CCN(c2nc(-c3ccccc3)nc3c2oc2ccccc23)CC1	.	.	?	.	.	.
COc1cc(NC(=O)COc2cc3oc(=O)cc(C)c3cc2Cl)cc(OC)c1OC	8.2µM	.	5.8µM	.	.	.
COc1ccc(O)c(CN2CC3CCC(CC3)C2)c1	23µM	.	?	.	.	.
FC(F)Oc1ccc(-n2cc(-c3ccccc3)[n+]3c2CCCCC3)cc1	5.2µM	.	5.8µM	.	.	.
Cc1cc(C)c(NC(=O)CCn2c(=O)c3cccn3c3ccccc32)c(C)c1	?	/	16µM	.	/	.
CCOc1ccccc1CNC(=O)CCC(=O)N1Cc2ccccc2Oc2ncccc21	.	.	?	.	.	.
N#Cc1ccccc1NC(=O)CC1CCCCC1	.	.	.	.	.	.
CC(C)(C)C(=O)COC(=O)c1c2c(nc3ccccc13)CCC2	.	.	.	.	.	.
O=C(Cn1cc(C(=O)c2cccs2)c2ccccc21)Nc1ccc(Br)cc1	?	/	5.8µM	.	/	?
